Source: PubChem
Rab9 promoter act: qHTS Assay for Rab9 Promoter Activators; Huh7 Rab9 promoter-luciferase reporter, luminescence, 24 h; Potency, µM (highest dose often 9.22 µM), most hits filed as activators; 320,000 compounds, 2.8% hits; also: nearly all actives have a fitted effect of over 60% in size
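Measured in stably transfected Huh7 cells bearing a Rab9 promoter–luciferase construct: 24 h compound treatment at 37 °C, followed by luminescence detection.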
SMN2 splice up: qHTS Assay for Enhancers of SMN2 Splice Variant Expression; 210,000 compounds, 2.8% hits; Potency, µM (highest dose often 46.1 µM), actives largely listed as activators; HEK293 SMN2-luciferase splicing reporter, luminescence, 30-36 h; AID 1458, 2008; also: nearly all actives have a fitted effect of over 55% in size
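qHTS luciferase splicing reporter: luminescence rises when SMN2 exon 7 is included in transfected HEK293 cells. Compound exposure lasted 30-36 h at 37C, with 4.5 mM final sodium butyrate as control, followed by a ONE-Glo read.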
NPC1 prom act: qHTS Assay for NPC1 Promoter Activators. Huh7 NPC1 promoter luciferase reporter, 24 h. Potency, µM (top dose mostly 9.22 µM), hits mostly activators. 320,000 compounds, 2.4% hits; also: nearly all actives have a fitted effect of over 60% in size
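Luminescence from an NPC1 promoter-driven luciferase reporter in stably transfected Huh7 cells was measured after 24 h compound treatment at 37 °C, followed by 10 min ambient incubation with luciferase detection reagent.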
KinaseGlo FLuc: Counterscreen for Luciferase (Kinase-Glo TM) Inhibition; Luciferin 4-monooxygenase (Photuris pensylvanica), Q27757; Kinase-Glo luciferase, ATP luminescence, 8 min; Potency, µM (top dose mostly 38.3 µM), most hits filed as inhibitors; 200,000 compounds, 0.28% hits; AID 1379, 2008; also: nearly all actives have a fitted effect of over 60% in size
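Compounds were added to a substrate mix at pH 7.2 (50 mM imidazole, 10 uM ATP, within the enzyme's linear range), followed by Kinase-Glo detection reagent; luminescence was measured after 8 minutes at ambient temperature.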
FLuc counter: qHTS profiling assay for firefly luciferase inhibitor/activator using purifed enzyme and Km concentrations of substrates (counterscreen for miR-21 project); Luciferin 4-monooxygenase (Photinus pyralis), P08659; purified FLuc, Km substrates, luminescence inhibition; Potency, µM (top dose mostly 57.5 µM), most hits filed as inhibitors; 360,000 compounds, 6.9% hits; also: nearly all actives have a fitted effect of over 55% in size
Target sequence (P08659 whole entry, looked up): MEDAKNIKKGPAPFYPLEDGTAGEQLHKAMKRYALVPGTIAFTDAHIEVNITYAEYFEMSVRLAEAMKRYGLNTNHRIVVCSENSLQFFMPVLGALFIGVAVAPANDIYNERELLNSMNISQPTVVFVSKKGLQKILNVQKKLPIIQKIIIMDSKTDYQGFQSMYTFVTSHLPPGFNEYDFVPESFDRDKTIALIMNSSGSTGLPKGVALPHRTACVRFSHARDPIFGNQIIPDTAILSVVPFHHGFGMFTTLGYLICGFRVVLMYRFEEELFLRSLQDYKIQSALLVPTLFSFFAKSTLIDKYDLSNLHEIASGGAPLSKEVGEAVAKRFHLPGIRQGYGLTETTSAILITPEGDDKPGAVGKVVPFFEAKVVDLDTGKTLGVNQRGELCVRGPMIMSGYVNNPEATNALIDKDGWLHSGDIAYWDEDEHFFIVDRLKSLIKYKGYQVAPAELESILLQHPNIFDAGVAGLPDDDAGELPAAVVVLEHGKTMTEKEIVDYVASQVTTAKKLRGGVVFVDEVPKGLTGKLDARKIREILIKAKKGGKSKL
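Biochemical qHTS of compounds, final roughly 60 µM downward over six points, against 10 nM purified firefly luciferase using Km concentrations of substrates (10 uM D-luciferin, 10 uM ATP) in Tris acetate pH 7.5 buffer; luminescence output.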
ELG1 genotoxic: qHTS screen for small molecules that induce genotoxicity in human embryonic kidney (HEK293T) cells expressing luciferase-tagged ELG1; HEK293T ELG1-luciferase reporter, luminescence, 16 h; Potency, µM (doses to about 46 µM), usual class: activators; 330,000 compounds, 1.3% hits; AID 504466, 2011; also: nearly all actives have a fitted effect of over 60% in size
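Genotoxicity was scored as increased ELG1-luciferase reporter signal, measured by ONE-Glo luminescence (30 min, room temperature). Compound or vehicle exposure of the HEK293T reporter cells lasted 16 hr at 37°C.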
Each line names hits and unclear results; the compound was inactive in the other large screens. A selection: hits, their analogues and other compounds. The true share with any hit is near 7.3%. Calls follow the shape of the dose curve; as a rule, active = well fitted curve in the direction sought with a large enough effect; inconclusive = small, poorly fitted or top-dose-only effect, or another doubt; inactive = no such curve, though single readings can be large; an effect the other way counts as inactive or inconclusive.

CCCCSc1ncc(C(=O)OCC)c(N)n1	Rab9 promoter act 3.2µM, SMN2 splice up 5µM, NPC1 prom act inconclusive, FLuc counter 3.8µM, ELG1 genotoxic inconclusive
Clc1ccc(-c2cn3c(n2)CCC3)cc1	Rab9 promoter act inconclusive, NPC1 prom act 2.24µM, FLuc counter 12µM, ELG1 genotoxic 4.11µM
Cc1cc(NC(=O)CCCC(=O)O)nc(C)n1	none
COC(CNC(=O)c1ccc2c3c(onc13)-c1ccccc1C2=O)OC	Rab9 promoter act inconclusive, NPC1 prom act inconclusive, FLuc counter 15.1µM, ELG1 genotoxic inconclusive (no result: SMN2 splice up, KinaseGlo FLuc)
Cc1ccc(/C=C/C(=O)OCC(=O)Nc2cccc(S(=O)(=O)N(C)C)c2)o1	FLuc counter 21µM
O=C(c1ccco1)N1CCN(C(=O)c2cc(-c3ccccc3)nc3ccccc23)CC1	FLuc counter 6.75µM
O=c1c(-c2ccccc2)c[nH]n1-c1cccc([N+](=O)[O-])c1	Rab9 promoter act inconclusive, NPC1 prom act inconclusive, FLuc counter 15.1µM (no result: SMN2 splice up)
CCOC(=O)N1CCN(C(=S)NC2CCCC2)CC1	none
Cc1ccc(NC(=S)N2CCC(c3ccccc3)C2)c(Cl)c1 (stereo unspecified)	Rab9 promoter act 0.28µM, SMN2 splice up 11µM, NPC1 prom act 0.5µM, FLuc counter 1.5µM, ELG1 genotoxic 2.3µM
Cc1ccc(S(=O)(=O)CC(=O)c2ccc3c(c2)OCCO3)cc1	Rab9 promoter act inconclusive, NPC1 prom act inconclusive, FLuc counter 13.5µM (no result: SMN2 splice up, KinaseGlo FLuc)
O=c1cc(Nc2cccc(Br)c2)[nH]c(=O)[nH]1	none
Cc1cc(C(=O)N2CCN(c3ncccc3C#N)CC2)no1	none (no result: SMN2 splice up, KinaseGlo FLuc)
CSc1ccccc1C(=O)NC1CCCCCC1	none
CCOc1ccc(-c2nnn(CCC(=O)O)n2)cc1OC	none
CCOc1ccc(NC(=O)/C(C#N)=C\c2ccc(-c3ccc(Cl)cc3)o2)cc1	none (no result: Rab9 promoter act, NPC1 prom act, KinaseGlo FLuc, ELG1 genotoxic)
COc1ccc(S(=O)(=O)N2CCCCC2)cc1NC(=O)c1[nH]c(C)c(C(C)=O)c1C	ELG1 genotoxic 11.6µM (no result: Rab9 promoter act, SMN2 splice up, NPC1 prom act, KinaseGlo FLuc, FLuc counter)
COc1cccc(Nc2nnc(SCc3nc4ccccc4s3)s2)c1	Rab9 promoter act inconclusive, NPC1 prom act inconclusive, FLuc counter 13µM
N#CC1CC(c2ccccc2)=NN1c1ccccc1[N+](=O)[O-] (stereo unspecified)	Rab9 promoter act 3.5µM, SMN2 splice up 22µM, NPC1 prom act inconclusive, FLuc counter 12µM, ELG1 genotoxic inconclusive
O=C(NCCCn1ccnc1)c1cc(-c2ccncc2)nc2ccccc12	none
Cc1cc(NC(=O)c2ccc(Cl)cc2)c(C)cc1O	FLuc counter 23.9µM (no result: SMN2 splice up)
N#Cc1cccc(NC(=O)CSc2sc3c(O)cc(=O)[nH]c3c2C#N)c1	none (no result: SMN2 splice up, KinaseGlo FLuc)
O=c1oc(-c2ccco2)nc2sc3c(c12)CCCC3	SMN2 splice up 14.1µM, KinaseGlo FLuc inconclusive, FLuc counter 1.51µM
CCc1cc2c(SC(C)C(=O)NC3CCCC3)ncnc2s1 (stereo unspecified)	none (no result: Rab9 promoter act, SMN2 splice up, NPC1 prom act, KinaseGlo FLuc, FLuc counter)
Cc1ccc(-c2cnc3c(Cl)c(C)nn3c2)cc1	Rab9 promoter act 0.45µM, SMN2 splice up 3.2µM, NPC1 prom act inconclusive, FLuc counter 1.3µM, ELG1 genotoxic inconclusive
Cc1cc(C)c2c(N)c(C(=O)Nc3nccs3)sc2n1	Rab9 promoter act 1µM, SMN2 splice up inconclusive, NPC1 prom act inconclusive, FLuc counter 0.34µM, ELG1 genotoxic 0.33µM
COc1ccc(Br)cc1/C=C/C(=O)NC(=S)Nc1ccc(Cl)c(C(=O)O)c1	none
O=C(Nc1scc(-c2ccccc2)c1C(=O)O)c1ccco1	SMN2 splice up inconclusive, FLuc counter 11µM, ELG1 genotoxic inconclusive
CCC(C(=O)Nc1cccc(Cl)c1C)n1nc(C)c2sc3ccccc3c2c1=O (stereo unspecified)	FLuc counter 10.7µM (no result: Rab9 promoter act, SMN2 splice up, NPC1 prom act, KinaseGlo FLuc, ELG1 genotoxic)
